# From PubChem BioAssay (EPA / NIEHS)
# Records with an inconclusive call do not appear. Active and inactive are the calls of the source. Rule for the calls: active = hit-call score of the fitted dose curve at least 0.9, where 1 is the maximum; inconclusive = response in the unintended direction; inactive = score below 0.9.
# Columns and labels:
# [1] = molecular target: human Thyroid Receptor Alpha (TRa), THRA (gene 7067) (UniProt P10827); experiment: NVS_NR_hTRa_Antagonist: NovaScreen (NVS) Nuclear Receptor Binding Assay for human Thyroid Receptor Alpha Antagonism (TRa) (AID 2283362);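 note: activity is loss of signal relative to DMSO baseline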
# human Thyroid Receptor Alpha (TRa), THRA (gene 7067), sequence (P10827 whole entry, looked up): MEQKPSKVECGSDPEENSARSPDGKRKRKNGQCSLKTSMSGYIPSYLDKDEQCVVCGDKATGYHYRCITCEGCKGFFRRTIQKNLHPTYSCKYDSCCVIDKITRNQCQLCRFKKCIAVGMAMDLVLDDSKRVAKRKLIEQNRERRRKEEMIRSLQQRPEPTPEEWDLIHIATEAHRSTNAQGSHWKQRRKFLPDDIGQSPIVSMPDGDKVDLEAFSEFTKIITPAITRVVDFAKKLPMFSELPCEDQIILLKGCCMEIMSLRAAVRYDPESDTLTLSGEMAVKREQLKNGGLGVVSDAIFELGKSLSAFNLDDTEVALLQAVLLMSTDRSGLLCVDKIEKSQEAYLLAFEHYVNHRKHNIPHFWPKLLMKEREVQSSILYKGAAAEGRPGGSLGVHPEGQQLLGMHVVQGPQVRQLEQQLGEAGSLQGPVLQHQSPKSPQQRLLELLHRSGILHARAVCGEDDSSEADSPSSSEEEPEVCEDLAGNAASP
# Summary of the method: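 Cell-free AlphaLISA chemiluminescent binding read 1 h after dosing, antagonist mode; signal loss versus DMSO baseline. Primary screen in duplicate at 25 uM, then concentration series for actives.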
# [2] = molecular target: rat Androgen Receptor (AR), Ar (gene 24208) (UniProt P15207); experiment: NVS_NR_rAR: NovaScreen (NVS) Nuclear Receptor Binding Assay for rat Androgen Receptor (AR) (AID 2283366)
# rat Androgen Receptor (AR), Ar (gene 24208), sequence (P15207 whole entry, looked up): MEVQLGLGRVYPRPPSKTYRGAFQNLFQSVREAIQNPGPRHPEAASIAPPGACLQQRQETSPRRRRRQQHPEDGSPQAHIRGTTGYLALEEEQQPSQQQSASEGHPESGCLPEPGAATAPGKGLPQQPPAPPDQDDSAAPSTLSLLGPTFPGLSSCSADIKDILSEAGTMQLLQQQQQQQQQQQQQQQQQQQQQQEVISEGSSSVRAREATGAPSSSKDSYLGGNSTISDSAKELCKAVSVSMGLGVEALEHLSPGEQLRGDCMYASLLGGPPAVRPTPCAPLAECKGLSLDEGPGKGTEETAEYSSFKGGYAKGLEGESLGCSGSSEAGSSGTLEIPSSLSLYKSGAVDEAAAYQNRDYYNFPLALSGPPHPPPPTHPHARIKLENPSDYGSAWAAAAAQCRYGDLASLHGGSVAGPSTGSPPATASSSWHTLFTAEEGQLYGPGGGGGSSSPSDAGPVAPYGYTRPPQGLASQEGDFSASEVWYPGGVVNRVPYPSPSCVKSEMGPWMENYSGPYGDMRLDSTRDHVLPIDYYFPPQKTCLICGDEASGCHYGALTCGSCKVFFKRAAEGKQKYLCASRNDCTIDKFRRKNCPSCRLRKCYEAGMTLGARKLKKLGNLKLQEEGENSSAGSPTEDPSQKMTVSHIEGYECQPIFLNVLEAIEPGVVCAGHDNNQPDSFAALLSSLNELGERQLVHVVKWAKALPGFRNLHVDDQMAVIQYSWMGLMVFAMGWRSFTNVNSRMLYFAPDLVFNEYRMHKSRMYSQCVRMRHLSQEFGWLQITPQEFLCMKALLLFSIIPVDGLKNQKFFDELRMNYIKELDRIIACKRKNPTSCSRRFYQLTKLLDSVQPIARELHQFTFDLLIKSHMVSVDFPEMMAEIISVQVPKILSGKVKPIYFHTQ
# Summary of the method: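 Cell-free radioligand binding on extracts of prostate from testosterone-pretreated rats, read by filter-based scintillation counting 18 h after dosing. Loss of bound signal fitted positively versus DMSO; primary screen in duplicate at 25 uM, actives followed up in concentration series.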
# [3] = molecular target: human Adenosine Transporter (Adot), SLC29A1 (gene 2030) (UniProt Q99808); experiment: NVS_TR_hAdoT: NovaScreen (NVS) Transporter Assay for human Adenosine Transporter (Adot) (AID 2283368)
# human Adenosine Transporter (Adot), SLC29A1 (gene 2030), sequence (Q99808 whole entry, looked up): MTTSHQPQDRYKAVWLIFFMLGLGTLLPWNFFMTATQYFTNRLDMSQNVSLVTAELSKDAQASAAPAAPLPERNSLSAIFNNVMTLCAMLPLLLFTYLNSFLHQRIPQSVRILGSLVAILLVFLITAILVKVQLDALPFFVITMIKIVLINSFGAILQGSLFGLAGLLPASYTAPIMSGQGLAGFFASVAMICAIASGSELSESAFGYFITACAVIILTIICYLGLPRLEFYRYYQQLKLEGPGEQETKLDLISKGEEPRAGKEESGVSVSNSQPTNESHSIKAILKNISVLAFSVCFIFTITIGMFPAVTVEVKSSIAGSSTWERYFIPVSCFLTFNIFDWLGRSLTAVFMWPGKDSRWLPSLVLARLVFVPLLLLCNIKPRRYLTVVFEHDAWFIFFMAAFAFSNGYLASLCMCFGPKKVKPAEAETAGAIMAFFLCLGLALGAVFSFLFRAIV
# Summary of the method: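 U937-derived membranes, cell-free radioligand binding, filter scintillation 1 h after dosing. 25 uM duplicate screen; hits (e.g. 30% inhibition) run in concentration-response up to 50 uM; loss of signal versus DMSO.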
compound,measurement,setting,value
CO/N=C(/C(=O)OC)c1ccccc1COc1ccccc1C,outcome,[1],inactive
CCCCCCCc1ccc(O)cc1,outcome,[1],inactive
same,outcome,[2],inactive
O=P(Oc1ccccc1)(Oc1ccccc1)Oc1ccccc1,outcome,[3],inactive
